Hit rate of the full screen: of about 39,000 compounds, about 1,500 (3.8%) were called active. The list comes from a sample in which actives are over-represented; it also holds similar structures and randomly drawn compounds.

The test system of this assay is HSkMC (human skeletal muscle cells). In words: cytotoxicity call (relative viability < 0.9). Conditions: 10 µM.
As for `C[C@@H]1CCCCO[C@H](CN(C)C(=O)c2ccncc2)[C@H](C)CN([C@H](C)CO)C(=O)c2cc(NC(=O)C3CCCCC3)ccc2O1`, the cytotoxicity call is “inactive”.

For the compound `Nn1c(-c2ccncc2)nncc1=O`, the cytotoxicity call was “inactive”.

For the compound `Cc1ccc(S(=O)(=O)Nc2ccc3c(c2)C(=O)N([C@@H](C)CO)C[C@@H](C)[C@H](CN(C)Cc2ccc(C(F)(F)F)cc2)O3)cc1`, the cytotoxicity call was “inactive”.

As to `C[C@@H]1CN([C@@H](C)CO)C(=O)c2cc(NC(=O)Cn3cnnn3)ccc2O[C@@H]1CN(C)Cc1ccc(Cl)c(Cl)c1`, the cytotoxicity call is “inactive”.

Take `COc1ccc(NC(=O)Nc2ccc3c(c2)C(=O)N([C@@H](C)CO)C[C@@H](C)[C@@H](CN(C)Cc2ccc(C(F)(F)F)cc2)O3)cc1`: the cytotoxicity call is “inactive”.

`C[C@H](CO)N1C[C@H](C)[C@H](CN(C)Cc2ccc(Oc3ccccc3)cc2)Oc2ccc(NC(=O)Cc3cn(C)c4ccccc34)cc2C1=O`: the cytotoxicity call was “active”.

Turning to `COc1ccccc1NC(=O)N(C)C[C@H]1Oc2ncc(C#CCN(C)C)cc2C(=O)N([C@@H](C)CO)C[C@H]1C`, the cytotoxicity call is “inactive”.

`C[C@@H]1CN([C@H](C)CO)C(=O)c2cccc(NC(=O)Nc3ccccc3)c2O[C@@H]1CN(C)Cc1ccc(-c2ccccc2)cc1`: the cytotoxicity call was “inactive”.

As for `O=C1CSC(=S)N1`, the cytotoxicity call is “inactive”.

In the case of `COc1ccc(CN(C)C[C@H]2Oc3ccc(NC(=O)Nc4cccc5ccccc45)cc3CC(=O)N([C@@H](C)CO)C[C@@H]2C)cc1`, the cytotoxicity call was “inactive”.

As to `CC(C)NC(=O)N(C)C[C@H]1OCCCC[C@H](C)Oc2ccc(NC(=O)Nc3ccc(C(F)(F)F)cc3)cc2C(=O)N([C@H](C)CO)C[C@@H]1C`, the cytotoxicity call is “inactive”.

`Cc1ccc2nc([C@H](N)C(C)C)[nH]c2c1`: the cytotoxicity call is “inactive”.

As to `COCC#Cc1cnc2c(c1)C(=O)N([C@H](C)CO)C[C@@H](C)[C@@H](CN(C)C(=O)c1cnccn1)O2`, the cytotoxicity call was “inactive”.

Take `Cc1ccc(-c2ccc3c(c2)O[C@@H](CN(C)C(=O)Nc2ccc(C(F)(F)F)cc2)[C@H](C)CN([C@H](C)CO)S3(=O)=O)cc1`: the cytotoxicity call is “active”.

Consider `CCCCCCCCCCCCC[N+](C)(C)Cc1ccccc1`, for which the cytotoxicity call is “inactive”.

On to `CCC(=O)Nc1ccc(C)c(C)c1`, for which the cytotoxicity call is “inactive”.

As to `C[C@H](CO)N1C[C@H](C)[C@@H](CN(C)Cc2ccccc2C(F)(F)F)OCc2ccccc2-c2ccccc2C1=O`, the cytotoxicity call is “inactive”.

Turning to `C[C@@H]1CN([C@H](C)CO)C(=O)Cc2cc(NS(=O)(=O)c3ccc(Cl)cc3)ccc2O[C@@H]1CN(C)Cc1ccc(C(F)(F)F)cc1`, the cytotoxicity call was “active”.

On to `CC1(C)C=Cc2c(nc3ccccc3c2NCc2ccccc2)C1`, for which the cytotoxicity call was “inactive”.

Regarding `C=CCNC(=O)[C@@H]1[C@H]2C(=O)O[C@H](c3ccccc3)[C@H](c3ccccc3)N2[C@H](c2ccccc2OCCO)[C@@]12C(=O)Nc1ccc(C#CC3=CCCCC3)cc12`, the cytotoxicity call was “active”.

As for `O=C(Cc1ccncc1)Nc1ccc2c(c1)[C@@H]1C[C@H](CC(=O)N3CCc4ccccc4C3)O[C@@H](CO)[C@@H]1O2`, the cytotoxicity call was “inactive”.

On to `COc1ccc(NC(=O)N(C)C[C@@H]2OCCCC[C@H](C)Oc3ccc(NC(=O)Nc4ccc(C(F)(F)F)cc4)cc3C(=O)N([C@H](C)CO)C[C@@H]2C)cc1`, for which the cytotoxicity call is “inactive”.

For `O=C(C=CC=Cc1ccc2c(c1)OCO2)N1CCCCC1`, the cytotoxicity call is “inactive”.

Consider `COc1cccc(S(=O)(=O)Nc2ccc3c(c2)OC[C@@H](C)N(C(=O)Cc2cccnc2)C[C@H](C)[C@@H](OC)CN(C)C3=O)c1`, for which the cytotoxicity call was “inactive”.

As for `C[C@H]1CN([C@@H](C)CO)C(=O)c2cccc(NC(=O)CCCCCC(=O)Nc3ccccc3N)c2O[C@@H]1CN(C)Cc1ccc(C(F)(F)F)cc1`, the cytotoxicity call is “inactive”.

In the case of `COc1ccc2c3c([nH]c2c1)[C@@H](CO)N(C[C@]13CCN(CC1)Cc1ccccc1F)S(=O)(=O)c1cn(cn1)C`, the cytotoxicity call is “inactive”.

On to `CCOC(=O)C1CCN(c2cn[nH]c(=O)n2)CC1`, for which the cytotoxicity call was “inactive”.

`C[C@@H]1CN([C@H](C)CO)C(=O)c2cc(NC(=O)Nc3ccc(C(F)(F)F)cc3)ccc2O[C@H]1CN(C)Cc1ccc(C(F)(F)F)cc1`: the cytotoxicity call was “active”.

Consider `C[C@@H]1CN([C@H](C)CO)C(=O)Cc2cc(NC(=O)CCN3CCOCC3)ccc2O[C@@H]1CN(C)Cc1ccccc1`, for which the cytotoxicity call is “inactive”.

As to `Clc1ccccc1C(c1ccccc1)(c1ccccc1)n1ccnc1`, the cytotoxicity call is “active”.

Take `CC(C)NC(=O)Nc1ccc2c(c1)CC(=O)N([C@@H](C)CO)C[C@@H](C)[C@@H](CN(C)S(=O)(=O)c1cn(C)cn1)O2`: the cytotoxicity call was “inactive”.

For `Cc1ccc(S(=O)(=O)Nc2ccc3c(c2)CC(=O)N([C@@H](C)CO)C[C@H](C)[C@@H](CN(C)Cc2ccc(Cl)c(Cl)c2)O3)cc1`, the cytotoxicity call is “active”.

With `COc1ccc(cc1)CN1C[C@]2(CCN(CC2)Cc2ccccc2OC)c2c([nH]c3cc(ccc23)OC)[C@@H]1CO`, the cytotoxicity call is “inactive”.

As to `C[C@@H]1CN([C@H](C)CO)S(=O)(=O)c2ccc(C3=CCCC3)cc2O[C@@H]1CN(C)C(=O)c1cnccn1`, the cytotoxicity call is “inactive”.

In the case of `C[C@H](CO)N1C[C@H](C)[C@H](CN(C)S(=O)(=O)c2cccs2)Oc2c(NC(=O)Nc3cccc4ccccc34)cccc2C1=O`, the cytotoxicity call was “inactive”.

For the compound `C[C@@H](O)C#Cc1ccc2c(c1)O[C@H](CN(C)C(=O)C1CCCCC1)[C@@H](C)CN([C@@H](C)CO)S2(=O)=O`, the cytotoxicity call was “inactive”.

`C[C@H](CO)N1C[C@H](C)[C@H](CN(C)S(=O)(=O)c2ccc(Cl)cc2)OCCCC[C@H](C)Oc2ccc(NC(=O)Nc3ccc(C(F)(F)F)cc3)cc2C1=O`: the cytotoxicity call is “inactive”.

For the compound `Cc1noc(C)c1NC(=O)N(C)C[C@H]1Oc2c(NC(=O)c3cnccn3)cccc2C(=O)N([C@@H](C)CO)C[C@@H]1C`, the cytotoxicity call was “inactive”.

In the case of `Cc1nn(C)c(COc2ccc(N3CCN(S(=O)(=O)N(C)C)CC3)cc2)c1-c1cccc2c(CCCOc3cccc4ccccc34)c(C(=O)O)n(CCN3CCNCC3)c12`, the cytotoxicity call was “inactive”.

In the case of `C[C@H](CO)N1C[C@H](C)[C@H](CN(C)Cc2ccc(C(=O)Nc3ccccc3N)cc2)Oc2ccc(NC(=O)Nc3ccc(F)cc3)cc2CC1=O`, the cytotoxicity call is “inactive”.

Take `C[C@@H]1CN([C@H](C)CO)C(=O)Cc2cc(NC(=O)Nc3ccccc3)ccc2O[C@H]1CN(C)Cc1ccc(Oc2ccccc2)cc1`: the cytotoxicity call is “inactive”.

In the case of `Cc1noc(C)c1S(=O)(=O)Nc1ccc2c(c1)CC(=O)N([C@@H](C)CO)C[C@@H](C)[C@H](CN(C)Cc1ccc(-c3ccccc3)cc1)O2`, the cytotoxicity call was “active”.

Regarding `Cc1ccc(S(=O)(=O)N(C)C[C@@H]2Oc3ccc(NS(=O)(=O)c4cccs4)cc3CC(=O)N([C@@H](C)CO)C[C@@H]2C)cc1`, the cytotoxicity call was “inactive”.

For `C[C@H]1CCCCO[C@H](CN(C)Cc2ccc(C(F)(F)F)cc2)[C@@H](C)CN([C@@H](C)CO)C(=O)c2cc(NC(=O)Nc3ccccc3)ccc2O1`, the cytotoxicity call was “active”.

Consider `C[C@@H]1CCCCO[C@@H](CN(C)Cc2ccc3c(c2)OCO3)[C@H](C)CN([C@H](C)CO)C(=O)c2cc(NC(=O)Nc3ccc(C(F)(F)F)cc3)ccc2O1`, for which the cytotoxicity call is “active”.

Turning to `Cc1noc(C)c1S(=O)(=O)Nc1ccc2c(c1)CC(=O)N([C@@H](C)CO)C[C@@H](C)[C@@H](CN(C)S(=O)(=O)c1cccs1)O2`, the cytotoxicity call is “inactive”.

For the compound `COc1ccc([Si](C)(C)[C@H]2[C@H](CCO)O[C@@]3(C(=O)N(Cc4ccccc4)c4ccc(N(C=O)c5ccccc5)cc43)[C@@H]2C)cc1`, the cytotoxicity call is “inactive”.

Take `C[C@@H]1CN([C@@H](C)CO)C(=O)c2cc(NC(=O)Nc3ccc(C(F)(F)F)cc3)ccc2O[C@H]1CN(C)Cc1ccc(C(F)(F)F)cc1`: the cytotoxicity call is “active”.

Take `C[C@@H]1CN([C@H](C)CO)C(=O)c2cc(NS(=O)(=O)c3ccccc3)ccc2O[C@@H]1CN(C)Cc1ccc(-c2ccccc2)cc1`: the cytotoxicity call is “inactive”.

For the compound `CC(C)NC(=O)Nc1ccc2c(c1)C(=O)N([C@H](C)CO)C[C@@H](C)[C@@H](CN(C)S(=O)(=O)c1cn(C)cn1)O2`, the cytotoxicity call is “inactive”.

For the compound `C[C@@H]1CCCCO[C@@H](CN(C)Cc2ccc3c(c2)OCO3)[C@H](C)CN([C@H](C)CO)C(=O)c2cc(NC(=O)Nc3cccc4ccccc34)ccc2O1`, the cytotoxicity call is “active”.

Regarding `COc1ccc(NC(=O)Nc2ccc3c(c2)C(=O)N([C@H](C)CO)C[C@H](C)[C@@H](CN(C)Cc2ccc(Cl)c(Cl)c2)OCCCC[C@@H](C)O3)cc1`, the cytotoxicity call is “inactive”.

In the case of `COc1ccc2c3c([nH]c2c1)[C@@H](CO)N(Cc1ccc(cc1)Cl)C[C@]13CCN(CC1)Cc1nccs1`, the cytotoxicity call was “inactive”.

With `C[C@H](CO)N1C[C@H](C)[C@H](CN(C)Cc2ccc(C(F)(F)F)cc2)Oc2ccc(NC(=O)CCCCCC(=O)Nc3ccccc3N)cc2CC1=O`, the cytotoxicity call was “inactive”.

For `C[C@@H]1CN([C@H](C)CO)C(=O)c2c(c3ccccc3n2C)-c2ccccc2CO[C@@H]1CN(C)Cc1ccc(-c2ccccc2)cc1`, the cytotoxicity call is “inactive”.

With `Cc1cc(C(=O)Nc2cccc3c2O[C@@H](CN(C)S(C)(=O)=O)[C@@H](C)CN([C@@H](C)CO)C3=O)n(C)n1`, the cytotoxicity call was “inactive”.

Regarding `COc1ccc(CN(C)C[C@@H]2Oc3ccc(NC(=O)Nc4cccc5ccccc45)cc3CC(=O)N([C@H](C)CO)C[C@H]2C)cc1`, the cytotoxicity call is “inactive”.

`C[C@@H]1CN([C@H](C)CO)C(=O)c2cc(NC(=O)C3CCCCC3)ccc2O[C@@H](C)CCCCO[C@@H]1CN(C)C(=O)Nc1cccc2ccccc12`: the cytotoxicity call was “active”.

For `C[C@H]1CN([C@@H](C)CO)C(=O)c2cc(NS(=O)(=O)c3ccc(Cl)cc3)ccc2O[C@H]1CN(C)Cc1ccc(Cl)c(Cl)c1`, the cytotoxicity call was “active”.

For the compound `CCS(=O)(=O)N1C[C@]2(C1)CN([C@@H](CO)c1c2c2ccc(cc2n1C)OC)C(=O)Nc1cccc(c1)F`, the cytotoxicity call is “inactive”.

`C[C@H]1CN([C@@H](C)CO)C(=O)c2cc(NS(=O)(=O)c3ccc(F)cc3)ccc2O[C@H]1CN(C)Cc1ccc(Oc2ccccc2)cc1`: the cytotoxicity call is “inactive”.

As for `N[C@@H]1CC[C@@H](c2ccc(Cl)c(Cl)c2)c2ccccc21`, the cytotoxicity call is “active”.

Take `Nc1ncnc2c1ncn2[C@H]1O[C@@H](CO)[C@H](O)[C@@H]1S`: the cytotoxicity call was “inactive”.

On to `C[C@@H]1CN([C@H](C)CO)C(=O)c2cc(NC(=O)Nc3ccc(C(F)(F)F)cc3)ccc2O[C@@H]1CN(C)Cc1ccc2c(c1)OCO2`, for which the cytotoxicity call was “inactive”.

On to `C=C1C(c2ccc(C)cc2)=CCc2cc(C)cc(C)c21`, for which the cytotoxicity call is “inactive”.

For `C[C@H]1CCCCO[C@H](CN(C)Cc2ccc(C(F)(F)F)cc2)[C@@H](C)CN([C@@H](C)CO)C(=O)c2cc(N(C)C)ccc2O1`, the cytotoxicity call is “inactive”.

The values are drawn from the antibiotic and cytotoxicity screens of Wong et al. (2023).
